# Measurements published in PubChem BioAssay (NCATS).
# Results filed as inconclusive are left out. Calls of active or inactive are those of the source. The call rests on the fitted dose curve; in most records, active means well fitted inhibition curve with a large enough effect; inconclusive means small, poorly fitted or top-dose-only effect; inactive means no such curve, though single readings can be large or run the other way. Square brackets hold non-standard residues; d marks the D form. Peptide text beside a SMILES is read from it. ξ: configuration not given here. ξTyr(βOH) = NC(C(=O)O)C(O)c1ccc(O)cc1
# Biological target: Retinaldehyde dehydrogenase 3 (Homo sapiens) (UniProt P47895)
# Assay: qHTS for Inhibitors of the Aldehyde Dehydrogenase Family (ALDH1A3) Primary screen (AID 2061315);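 further: plate controls were DMSO vehicle for no effect and reference inhibitor for full effect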
# Conditions: ALDH inhibition qHTS; series mostly up to 56 µM; activity change, negative = inhibition: at the top concentration
row,Compound,"activity change, negative = inhibition"
1,OC[C@@]1(O)CO[C@H](OC[C@H]2O[C@@H](OC(CCCCc3ccc(O)cc3)CCc3ccc(O)cc3)[C@H](O[C@H]3OC[C@](O)(CO)[C@H]3O)[C@@H](O)[C@@H]2O)[C@@H]1O (stereo partly specified),-6.8% [at 16.9 µM] (inactive)
2,Cc1ccccc1C(=O)Nc1ccc(C(=O)N2CCC[C@@H](O)c3cc(Cl)ccc32)c(C)c1,15.6% (inactive)
3,CC1(C)CC2C3=CCC4C5(C)CCC(OC6OC(C(=O)O)C(O)C(O)C6OC6OC(CO)C(O)C(O)C6OC6OC(CO)C(O)C(O)C6O)C(C)(CO)C5CCC4(C)C3(C)CCC2(C)C(OC2OCC(O)C(OC3OC(CO)C(O)C(O)C3O)C2O)C1O (stereo unspecified),-21.1% [at 11.2 µM] (inactive)
4,CC(=O)N1CCN(NC(=O)c2ccc(F)cc2)CC1,-13.5% (inactive)
5,CCCCC1CCC(c2nc(-c3ccncc3)no2)CC1 (stereo unspecified),-6.25% (inactive)
6,COC(C(=O)N1Cc2[nH]nc(NC(=O)c3ccc(N4CCN(C)CC4)cc3)c2C1)c1ccccc1 (stereo unspecified),9.86% (inactive)
7,C=C1CC[C@@H]2[C@](C)(CO)[C@H](O)CC[C@@]2(C)[C@@H]1C/C=C1/C(=O)OC[C@@H]1O,-0.968% (inactive)
8,CC(C)C1NC(=O)CNC(=O)C2CCCN2C(=O)C(Cc2c[nH]c3ccccc23)NC(=O)CNC(=O)C(C(O)c2ccc(O)cc2)NC(=O)CNC1=O (stereo unspecified) (cyclo(G[ξTyr(βOH)]GWPGV); configuration not given here),-12.4% [at 16.9 µM] (inactive)
9,COc1cc(C/C(=C/NC(C)=O)N(CC(=O)Cc2ccccc2)C(C)=O)cc2c1OCO2,3.92% [at 28 µM] (inactive)
10,CC(C)(O)/C=C/C(=O)[C@](C)(O)[C@H]1[C@H](O)C[C@@]2(C)[C@@H]3CC=C4[C@@H](C=C(O[C@@H]5O[C@H](CO)[C@@H](O)[C@H](O)[C@H]5O)C(=O)C4(C)C)[C@]3(C)C(=O)C[C@]12C,6.76% [at 16.9 µM] (inactive)
11,C[C@@H]1CC[C@@]23CC[C@]4(C)[C@@](C=CC5[C@@]6(C)CC[C@H](O)C(C)(C)C6CC[C@]54C)(OC2=O)C3[C@H]1C (stereo partly specified),15.8% [at 28 µM] (inactive)
12,CC(C)C1NC(=O)C2CCCN2C1=O (stereo unspecified),1.41% (inactive)
13,CCCCNc1ncc(C(=O)NCc2ccc(-n3ccnc3)cc2)c(NC2CCC(O)CC2)n1 (stereo unspecified),7.24% (inactive)
14,C[C@@H]1C(=O)O[C@H](C)[C@H]1CC(=O)[C@](C)(O)[C@H]1CC[C@@]2(O)C3=CC(=O)[C@@H]4C[C@@H](O)[C@@H](O)C[C@]4(C)C3CC[C@]12C (stereo partly specified),-16.7% [at 28 µM] (inactive)
15,C=C(C(=O)O)[C@H]1C[C@]2(C)[C@@H](O)CC[C@]23O[C@H]1C[C@@H]3C,1.33% (inactive)
16,CC1(C)NC2N(C1=O)c1ccccc1C2(O)CC(C(=O)O)n1cnc2ccccc2c1=O (stereo unspecified),-0.431% [at 28 µM] (inactive)

row,Compound,"activity change, negative = inhibition"
1,CC1OC(OC2C(CO)OC(OCC3OC(OC(=O)C45CCC(C)(C)CC4C4=CCC6C7(C)CCC(OC8OC(C(=O)O)C(O)C(OC9OC(CO)C(O)C(O)C9O)C8O)C(C)(C)C7CCC6(C)C4(C)CC5)C(O)C(O)C3O)C(O)C2O)C(O)C(O)C1O (stereo unspecified),-5.8% [at 11.2 µM] (inactive)
2,COC(=O)c1cc(OC)c(O[C@@H]2O[C@@H](C)[C@H](O)[C@@H](O)[C@H]2O)c(OC)c1,-24.7% (inactive)
3,O=C1C[C@@]2(C(=O)N1)C(=O)N(Cc1ccc(Br)cc1F)C(=O)c1cccn12,5.11% (inactive)
4,C=C1C(O[C@@H]2O[C@H](CO)[C@@H](O)[C@H](O)[C@@H]2O)CC2C(C)(C)C(O)CCC2(C)C1CC/C(C)=C\CO (stereo partly specified),6.64% [at 28 µM] (inactive)
5,C=C1CC2[C@@]3(C)C=CC(=O)C(C)(C)C3=C(O)C(=O)[C@@]2(C)C2(C(=O)OC)C(=O)C(C)OC(=O)[C@@]12C (stereo partly specified),5.26% [at 28 µM] (inactive)
6,COc1cc2c(cc1OC)[C@@H]1[C@H](O)[C@@H](OC)C=C3CCN(C2)[C@H]31,15% (inactive)
7,CCOc1ccc(-n2c(C(C)N(Cc3cccnc3)C(=O)Cc3ccc(F)c(C(F)(F)F)c3)nc3ncccc3c2=O)cc1 (stereo unspecified),14.4% (inactive)
8,CC(C)(O)C1CC(=O)C2(C)C(CCC3(C)C(c4ccoc4)OC(=O)C4OC432)C12CCC(=O)OC2 (stereo unspecified),-2.39% [at 28 µM] (inactive)
9,OC(CN1CCN(c2cccc(Cl)c2)CC1)C(c1ccccc1)c1ccccc1 (stereo unspecified),-10.1% (inactive)
10,NC(=O)NCCCC(NC(=O)Cc1ccccc1)C(=O)O (stereo unspecified),-7.19% (inactive)
11,CCC(CC)C(=O)Nc1sc2c(c1C#N)CCC(C(C)(C)CC)C2 (stereo unspecified),7.64% (inactive)
12,O=C1C=CC2OC(c3ccccc3)C(O)C2O1 (stereo unspecified),6.98% (inactive)
13,CC12CC34C=CC(=O)C(C)(CCC(=O)O)C3C(CC1C4)O2 (stereo unspecified),-3.1% (inactive)
14,C[C@@H]1C[C@H](C)CN(CCC(=O)Nc2ccc(Br)cc2)C1,-8.54% (inactive)
15,C=CC(C)(C)c1[nH]c2cc3c(cc2c1CC1NC(=O)C2=CCCN2C1=O)C=CC(C)(C)O3 (stereo unspecified),-10.1% [at 28 µM] (inactive)
